Reference: PubChem BioAssay AID2391 (Southern Research Specialized Biocontainment Screening …, 2010)
Hit rate of the full screen: of about 310,000 compounds, about 410 (0.13%) were called active. About 2% were inconclusive and are not listed. No rule for the calls is given here. Not all results are given here. Entries with a potency or affinity are not part of this list.

assay: inhibition of RSV-induced cytopathic effect – HEp-2 cells, primary 10 µM value included (AID 2391); details: at 10 µM, active compounds read high

CPE inhibition, inactive:
COc1ccc(NC(=O)c2sc3nc(-c4cccnc4)ccc3c2N)cc1OC 1.58%, COc1ccc(-c2ccc3c(N)c(C(=O)c4ccc(OC)c(OC)c4)sc3n2)cc1 1.75%, O=C(Nc1nc(-c2ccccc2)cs1)c1cccc([N+](=O)[O-])c1C(=O)O 0.63%, CCCC(=O)Oc1ccc(C2NC(=O)c3ccccc3O2)cc1OC (stereo not drawn) -0.32%, CCNS(=O)(=O)c1ccc(CCC(=O)NCc2ccccn2)cc1 -0.26%, CS(=O)(=O)N1N=C(c2ccco2)CC1c1ccc(Br)cc1 (stereo not drawn) -1.1%, CCOc1c(Cl)cc(CNCc2ccccn2)cc1OC 0.14%, C/C(N)=C(/C#N)C(=O)COC(=O)CNS(=O)(=O)c1ccc(C)cc1 0.79%, C/C(N)=C(/C#N)C(=O)COC(=O)CNS(=O)(=O)c1c(F)cccc1F 1.63%, CCOC(=O)c1sc(=NC(=O)c2ccc(OC(C)C)cc2)n(C)c1C -0.02%, Cc1cc[n+](C(C)C(=O)c2ccc(Cl)cc2)cc1 (stereo not drawn) 0.43%, COC(=O)C1=C(N)Oc2cc(C)n(Cc3ccccc3)c(=O)c2C1c1ccccc1 (stereo not drawn) 3.61%, O=C(Nc1ccccc1N1CCN(C(=O)c2ccc(Cl)cc2)CC1)c1ccc(Br)cc1 10.3%, CN(C)C(=O)COC(=O)c1ccccc1OCC(=O)Nc1ccc(SC(F)F)cc1 0.56%, CC(C)(C)NC(=O)COC(=O)c1ccccc1Nc1ccc(SC(F)F)cc1 20.3%, c1ccc2[nH]cnc2c1 3.25%, Clc1cc2nc[nH]c2cc1Cl 2.89%, OCc1cn(-c2ccc(Cl)cc2)nn1 0.61%, COc1cc(NC(=O)C2CC(=O)N(CCc3ccc(F)cc3)C2)cc(OC)c1OC (stereo not drawn) 1.32%, CCn1c2ccc(F)cc2c2nnc(NN)nc21 8.49%, CCCn1c2ccc(F)cc2c2nnc(NN)nc21 2.66%, Cc1nn(-c2ccccc2)cc1/C=N/NS(=O)(=O)c1ccccc1 0.36%, Cc1nc(-c2cccc(S(=O)(=O)N3CCOCC3)c2)cs1 2.05%, O=S(=O)(c1cccc(-c2csc(-c3cccnc3)n2)c1)N1CCOCC1 18.8%, CC(C)(C)c1ccc(C(=O)c2c[nH]c(C(=O)NCCCn3ccnc3)c2)cc1 15.1%, CC(C)[C@H](NC(=O)N1CCn2c1nc1ccccc12)C(=O)NCc1ccco1 5.22%, CC(C)[C@H](NC(=O)N1CCn2c1nc1ccccc12)C(=O)NCc1ccc(F)cc1 7.05%, COc1cc(C(=O)NNC(=O)COc2ccccc2Cl)ccc1OCC(=O)N1CCOCC1 0.6%, O=C(Nc1cccc(NC(=O)c2ccccc2Cl)c1)c1ccco1 2.07%, c1ccc(N2CCN(c3ncnc4scc(-c5cccs5)c34)CC2)cc1 12.1%, COc1ccccc1C(=O)NCCCNc1ccc([N+](=O)[O-])cc1 0.97%, CCn1c(=O)c2cc(C(=O)N(C)c3ccccc3F)sc2c2ccccc21 17.4%, CCn1c(=O)c2cc(C(=O)N(C)c3ccc(OC)cc3OC)sc2c2ccccc21 13.1%, Cc1ccc(-c2nn(-c3ccccc3)cc2CN(Cc2ccccc2)C(=O)c2ccco2)o1 22.2%, Cc1c(CC(=O)N[C@@H](C)C(=O)O)c(=O)oc2c(C)c3occ(-c4ccccc4)c3cc12 6.88%, CCCCC(NC(=O)Cc1c(C)c2cc3c(C)c(C)oc3c(C)c2oc1=O)C(=O)O (stereo not drawn) 1.13%, COc1ccc(Cl)cc1N(C(C)C(=O)O)S(C)(=O)=O (stereo not drawn) 1.24%, CC(C)COc1ccc(C(=O)NNC(=O)c2ccc(=O)[nH]c2)cc1 0.85%, CCCCn1c(N)c(N(CCOC)C(=O)c2cc(CC)c(C)s2)c(=O)[nH]c1=O 0.21%, COc1ccccc1N(Cc1ccccc1)S(=O)(=O)c1cccc(C(=O)Nc2ccccn2)c1 40.2%, COc1ccccc1N(Cc1ccccc1)S(=O)(=O)c1cccc(C(=O)Nc2ccc(C)cn2)c1 40.7%, Cc1ccc(N(CCC#N)C(=O)COC(=O)C2CCN(S(=O)(=O)c3ccc(C)c(C)c3)CC2)cc1 3.94%, COCCN(C(=O)CSc1nnc(-c2ccc(Cl)cc2)o1)c1c(N)n(CC(C)C)c(=O)[nH]c1=O 2.35%, CCN(CC)c1ccc(-c2nnc(SCC(=O)N(CCOC)c3c(N)n(CC(C)C)c(=O)[nH]c3=O)o2)cc1 8.83%, CCc1cc(=O)oc2cc(OC(C)=O)cc(OC(C)=O)c12 5.44%, COc1cc(OC)c2c(C)cc(=O)oc2c1 0.35%, CCOc1ccccc1N(CC(=O)N1CCC(C(N)=O)CC1)S(=O)(=O)c1ccc(SC)cc1 1.65%, Cc1ccc(Cl)cc1NC(=O)CSc1sc2c(O)cc(=O)[nH]c2c1C#N -0.05%, Cc1ccc(C)c(OCC(=O)NCC(c2ccco2)N2CCCCC2)c1 (stereo not drawn) -1.03%, OCCOCCn1c(C(CO)Nc2nc(-c3ccc(Cl)cc3)cs2)nc2ccccc21 (stereo not drawn) 9.48%, Fc1ccc(Nc2nc(-c3ccncc3)nc3ccccc23)cc1 4.4%, c1ccc(Nc2nc(-c3ccncc3)nc3ccccc23)cc1 4.52%, COc1ccc(C(=O)NCCn2cc(SCC(=O)NCC3CCCO3)c3ccccc32)cc1 (stereo not drawn) 0.51%, Cc1ccc(NC(=O)C2CCN(S(=O)(=O)c3ccc(F)cc3)CC2)cc1 -1.19%, Cc1ccc(S(=O)(=O)N2CCC(C(=O)Nc3ccc(S(=O)(=O)N4CCCC4)cc3)CC2)cc1 0.34%, CC(NC(=O)c1ccccc1NC(=O)c1ccccc1)C(=O)N1CCOCC1 (stereo not drawn) 3.72%, Cc1ccc2[nH]c3c(c2c1)CN(C)CC3 -0.58%, CN1CCc2[nH]c3ccc(C(=O)NN)cc3c2C1 -1.2%
